Measured values: PubChem BioAssay (NCATS)
Where “and” joins values, the source holds several entries; their conditions need not be identical. Equal entries are not always repeated. Records with an inconclusive call do not appear. More than one record can exist for a structure, and the calls need not agree. Calls of active or inactive are those of the source. Unless noted, calls follow the shape of the dose curve; as a rule, active = well fitted curve in the direction sought with a large enough effect; inconclusive = small, poorly fitted or top-dose-only effect, or another doubt; inactive = no such curve, though single readings can be large; an effect the other way counts as inactive or inconclusive.

What was measured:
[1] = molecular target: Protein phosphatase 1D (Homo sapiens) (UniProt O15297); test: RapidFire Mass Spectrometry qHTS Assay for Modulators of WT P53-Induced Phosphatase 1 (WIP1) (AID 1347424); also: series mostly up to about 63 µM
How it was run: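 RapidFire MS readout of dephosphorylated VEPPL-S-QETFS product, with 1 uM isotope-labelled peptide standard. Reaction: 10 nM WIP1, 2 uM phosphopeptide substrate, 5 min, room temperature, after 1 h compound preincubation; stopped with 0.5% formic acid.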

[2] = molecular target: Protein phosphatase 1D (Homo sapiens) (UniProt O15297); test: Rhodamine-PBP qHTS Assay for Modulators of WT P53-Induced Phosphatase 1 (WIP1) (AID 1347425)
How it was run: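 Read-out: Rhodamine-PBP fluorescence (ex 525/em 598 nm) for released Pi, read each minute for 11 min after adding 10 uM VEPPL-pS-QETFS; signal taken as f1 minus pre-substrate f0. Enzyme 5 nM WIP1 with 1 hr room-temperature compound preincubation.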

[3] = Validation qHTS assay for inhibitors of Activation Induced Cytidine Deaminase (AID): UDG Counterscreen signal (AID 1347427)
How it was run: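 Fluorescence at 560 nm excitation, 665 nm emission reports UDG signal after 250 mM NaOH (2x) addition and 30 min. Enzymes (AID 1 uM, UDG 2 U/mL, at 4/3x) preincubated 10 min with compound, then 4 h with 4x 250 nM DJC20/DJC23 substrate at room temperature.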

[4] = molecular target: Single-stranded DNA cytosine deaminase (Homo sapiens) (UniProt Q9GZX7); test: Validation qHTS assay for inhibitors of Activation Induced Cytidine Deaminase (AID): AID signal (AID 1347429)
How it was run: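 Compounds (final up to 114 uM) preincubated with AID plus UDG; 250 nM DJC20/DJC23 substrate mix (4x stock) added, 4 hr at room temperature, then NaOH, 30 min. Read 1 fluorescence at 540 nm excitation, 590 nm emission.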

[5] = Primary qHTS for inhibitors of La Crosse Virus (LACV) - induced cell death in SH-SY5Y cells (AID 1508616);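 also: top concentration of the series differs between compounds; higher means more rescue of cells from virus-induced death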
How it was run: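 Rescue of virus-induced death was read as ATPLite luminescence after 6 days at 37C, scaled between DMSO wells with LACV and without virus. Cells were SH-SY5Y, 6000/well, infected at 0.01 MOI after compound addition.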

[6] = molecular target: Calcium and integrin-binding protein 1 (Homo sapiens) (UniProt Q99828); test: Validation qHTS for Identification of Calcium Integrin Binding protein 1 (CIB1) Competitor (AID 1508618)
How it was run: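 CIB1-GST (1 uM final) in 5 mM HEPES pH 7.4, 125 mM NaCl, 5 mM CaCl2, 0.01% Tween20 was preincubated 15 min at room temperature with compound (up to 114 uM), then FITC-alphaIIb peptide (100 nM) added for 15 min; fluorescence polarization read.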

[7] = molecular target: Calcium and integrin-binding protein 1 (Homo sapiens) (UniProt Q99828); test: Primary qHTS for Identification of Calcium Integrin Binding Protein 1 (CIB1) Competitor (AID 1508620);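 also: GST tagged CIB1 binding a fluorescein labelled alphaIIb integrin peptide tracer; top concentration of the series differs between compounds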
How it was run: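 Fluorescence polarization competition: GST-tagged CIB1 (1 uM final) preincubated with compound 15 min at room temperature, then FITC-labelled alphaIIb peptide (100 nM final) added. After 15 min at room temperature, polarization read at Ex 480/Em 540.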

[8] = Counterscreen qHTS for small molecule stabilizers of the endoplasmic reticulum resident proteome: GLuc-NoTag assay (AID 1508627);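 also: SH-SY5Y cells given compound then 100 nM thapsigargin to empty ER calcium; series mostly up to about 76 µM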
How it was run: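 Counterscreen line: SH-SY5Y-GLuc-NoTag. Seed, 5 h; compound, 19 h; thapsigargin 100 nM, 4 h; 37C/5% CO2. Readout: secreted GLuc luminescence, coelenterazine 0.07x final, no lysis.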

[9] = Primary qHTS for small molecule stabilizers of the endoplasmic reticulum resident proteome: Secreted ER Calcium Modulated Protein (SERCaMP) assay (AID 1508630); also: potency is read from the fitted curve at half-maximal effect
How it was run: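 The SH-SY5Y reporter protocol was run at 3 concentrations up to 38.3 uM (primary) or 11 concentrations (follow-up): 16 h compound, 100 nM thapsigargin for 4 h, then extracellular luciferase luminescence.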

[10] = A High-Content qHTS Against Drug Library for the Identification of Small Molecules that Inhibit DYT1 Early Onset Primary Dystonia-Associated Cell Pathology (AID 1645839; calls by dose curve; also: potency is read from the fitted curve at half-maximal effect)
How it was run: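 Cells were seeded and left for 24 h, then dosed with compound alongside tetracycline induction of mutant EGFP-TorsinA. They were incubated for 48 h, fixed in 4% paraformaldehyde, permeabilized and imaged for mislocalization (%pathology) and cell count.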

[11] = molecular target: Cytochrome P450 2D6 (Homo sapiens) (UniProt P10635); test: Cytochrome P450 family 2 subfamily D member 6 (CYP2D6) small molecule antagonists: luciferase biochemical (cell-free) qHTS assay (AID 1645840; active = well fitted curve in the direction sought with a large enough effect in the repeat runs; an effect the other way counts as inactive or inconclusive; also: nearly all actives have a fitted effect of over 55% in size; also: potency is read from the fitted curve at half-maximal effect)
How it was run: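 P450-Glo CYP2D6 system: proluciferin substrate converted by enzyme to luciferin, read by luminescence proportional to activity. Enzyme-substrate mix with compound 10 min at room temperature, then NADPH regeneration 1 h before detection reagent.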

[12] = molecular target: Papain (Carica papaya) (UniProt P00784); test: Primary qHTS assay for inhibitors of the protease papain (AID 1645873);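 also: papain turnover of Z-FR-AMC read as the AMC fluorescence gain over 10 min; series mostly up to about 50 µM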
[13] = Primary qHTS for inhibitors of nuclear receptor binding SET domain protein 2 (NSD2) in an isogenic RCH-ACV NSD2 p.E1099K mutant (9B) (AID 1645876); also: nearly all actives have a fitted effect of over 70% in size; also: potency is read from the fitted curve at half-maximal effect
[14] = Primary qHTS for inhibitors of nuclear receptor binding SET domain protein 2 (NSD2) in an RCH-ACV wild type WT cells (2C) (AID 1645877); also: nearly all actives have a fitted effect of over 70% in size; also: potency is read from the fitted curve at half-maximal effect
[15] = qHTS to identify inhibitors of the type 1 interferon - major histocompatibility complex class I in skeletal muscle: primary screen against the NCATS Mechanism Interrogation Plate v5.0 (MIPE) Libary (AID 1347411); also: nearly all actives have a fitted effect of over 65% in size; also: potency is read from the fitted curve at half-maximal effect
How it was run: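 Luminescence from CRISPR HiBit-tagged endogenous HLA-B in human myoblasts reported MHC class I level after 24 h of IFN-beta (4 ng/ml) plus compound. Compounds ran as 11-point 1:3 series, top 46 uM final.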

[16] = molecular target: Cytochrome P450 2C9 (Homo sapiens) (UniProt P11712); test: Cytochrome P450 family 2 subfamily C member 9 (CYP2C9) small molecule antagonists: luciferase biochemical (cell-free) qHTS assay (AID 1645842; active = well fitted curve in the direction sought with a large enough effect in the repeat runs; an effect the other way counts as inactive or inconclusive; also: nearly all actives have a fitted effect of over 55% in size; also: potency is read from the fitted curve at half-maximal effect)
How it was run: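 P450-Glo CYP2C9 system: proluciferin substrate with enzyme in mix containing 0.4% BSA, 10 min at room temperature, then NADPH regeneration solution added and incubated 1 h at 37C. Detection reagent stopped reaction; luminescence read after 20 min as RLU.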

Measured: Potency

Sequence of Protein phosphatase 1D (Homo sapiens) (O15297 whole entry, looked up): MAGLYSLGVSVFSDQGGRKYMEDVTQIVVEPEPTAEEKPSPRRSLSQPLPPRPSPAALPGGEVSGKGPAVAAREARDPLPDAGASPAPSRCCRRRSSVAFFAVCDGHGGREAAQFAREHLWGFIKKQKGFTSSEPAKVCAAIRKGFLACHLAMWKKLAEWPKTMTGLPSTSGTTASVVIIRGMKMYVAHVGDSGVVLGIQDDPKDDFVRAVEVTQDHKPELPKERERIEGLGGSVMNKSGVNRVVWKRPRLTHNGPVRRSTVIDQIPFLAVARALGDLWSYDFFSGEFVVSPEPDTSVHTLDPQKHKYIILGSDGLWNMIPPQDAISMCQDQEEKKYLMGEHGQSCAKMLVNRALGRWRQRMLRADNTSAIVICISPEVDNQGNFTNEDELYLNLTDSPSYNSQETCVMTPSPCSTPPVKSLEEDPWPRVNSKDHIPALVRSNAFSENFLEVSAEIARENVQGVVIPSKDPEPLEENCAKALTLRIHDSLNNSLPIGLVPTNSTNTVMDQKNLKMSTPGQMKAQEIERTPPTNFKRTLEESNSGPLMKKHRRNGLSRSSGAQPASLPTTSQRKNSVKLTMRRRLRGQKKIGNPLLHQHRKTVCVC
Sequence of Cytochrome P450 2D6 (Homo sapiens) (P10635 whole entry, looked up): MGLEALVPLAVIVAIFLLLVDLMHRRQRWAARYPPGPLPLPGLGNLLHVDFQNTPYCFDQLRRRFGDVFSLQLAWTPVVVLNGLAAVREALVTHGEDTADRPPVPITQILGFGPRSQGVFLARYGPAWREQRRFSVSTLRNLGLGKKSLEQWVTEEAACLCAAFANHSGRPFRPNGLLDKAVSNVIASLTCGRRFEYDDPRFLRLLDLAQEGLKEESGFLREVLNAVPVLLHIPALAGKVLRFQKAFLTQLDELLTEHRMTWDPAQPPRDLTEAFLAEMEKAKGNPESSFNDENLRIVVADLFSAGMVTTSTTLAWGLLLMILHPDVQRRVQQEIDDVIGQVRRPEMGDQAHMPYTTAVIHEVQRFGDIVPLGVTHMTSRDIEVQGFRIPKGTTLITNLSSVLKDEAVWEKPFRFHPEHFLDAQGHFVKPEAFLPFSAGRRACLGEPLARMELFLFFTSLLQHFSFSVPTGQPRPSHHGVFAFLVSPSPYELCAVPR
Sequence of Cytochrome P450 2C9 (Homo sapiens) (P11712 whole entry, looked up): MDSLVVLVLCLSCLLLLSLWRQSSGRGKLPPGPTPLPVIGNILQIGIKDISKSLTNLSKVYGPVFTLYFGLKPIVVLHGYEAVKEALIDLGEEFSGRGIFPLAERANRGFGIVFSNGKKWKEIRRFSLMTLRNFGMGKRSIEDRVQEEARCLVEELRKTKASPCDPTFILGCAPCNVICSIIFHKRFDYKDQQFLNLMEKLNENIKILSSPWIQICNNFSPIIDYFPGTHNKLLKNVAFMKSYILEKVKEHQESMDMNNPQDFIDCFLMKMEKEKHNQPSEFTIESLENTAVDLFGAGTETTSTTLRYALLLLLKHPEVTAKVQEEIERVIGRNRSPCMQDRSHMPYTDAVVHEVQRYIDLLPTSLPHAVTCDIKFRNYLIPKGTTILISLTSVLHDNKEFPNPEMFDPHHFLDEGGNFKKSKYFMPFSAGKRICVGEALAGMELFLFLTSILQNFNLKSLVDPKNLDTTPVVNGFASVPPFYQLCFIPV
Sequence of Papain (Carica papaya) (P00784 whole entry, looked up, the tested form may be a part): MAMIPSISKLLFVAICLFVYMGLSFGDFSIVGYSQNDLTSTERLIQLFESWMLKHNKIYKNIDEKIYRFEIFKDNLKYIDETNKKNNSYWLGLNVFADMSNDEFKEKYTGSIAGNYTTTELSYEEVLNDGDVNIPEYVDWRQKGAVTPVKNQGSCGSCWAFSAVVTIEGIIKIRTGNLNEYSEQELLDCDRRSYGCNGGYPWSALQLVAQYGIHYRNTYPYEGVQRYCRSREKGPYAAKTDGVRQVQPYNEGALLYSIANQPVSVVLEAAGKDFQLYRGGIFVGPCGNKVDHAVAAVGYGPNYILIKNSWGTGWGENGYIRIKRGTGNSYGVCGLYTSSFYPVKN
Sequence of Calcium and integrin-binding protein 1 (Homo sapiens) (Q99828 whole entry, looked up): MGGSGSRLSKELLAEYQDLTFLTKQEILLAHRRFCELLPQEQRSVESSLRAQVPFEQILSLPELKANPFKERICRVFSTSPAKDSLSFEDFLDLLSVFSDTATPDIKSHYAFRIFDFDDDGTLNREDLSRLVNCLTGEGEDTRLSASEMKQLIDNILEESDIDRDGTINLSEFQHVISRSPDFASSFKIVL
Sequence of Single-stranded DNA cytosine deaminase (Homo sapiens) (Q9GZX7 whole entry, looked up): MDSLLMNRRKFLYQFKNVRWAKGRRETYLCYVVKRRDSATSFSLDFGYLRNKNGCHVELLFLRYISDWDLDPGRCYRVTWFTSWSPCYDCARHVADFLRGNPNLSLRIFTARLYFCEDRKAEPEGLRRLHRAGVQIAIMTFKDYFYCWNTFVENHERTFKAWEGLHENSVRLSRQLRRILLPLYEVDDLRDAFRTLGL

O=C1N=C(O)CN1/N=C/c1ccc(-c2ccc([N+](=O)[O-])cc2)o1
active: [9] 14.1 µM
inactive: [1] | [2] | [3] | [4] | [5] | [6] | [7] | [8] | [10] | [11] | [12] | [13] | [14]

Nc1ncnc2c1ncn2[C@@H]1O[C@H](CO)[C@@H](O)[C@H]1O
5.96 µM (active) and inactive: [14]
inactive: [15] | [1] | [2] | [3] | [4] | [5] | [6] | [7] | [9] | [10] | [12]
9.44 µM (active) and inactive: [13]

CC(=O)OCC(=O)[C@@]1(O)CC[C@H]2[C@@H]3CCC4=CC(=O)CC[C@]4(C)[C@H]3C(=O)C[C@@]21C
inactive: [15] | [2] | [3] | [4] | [5] | [6] | [7] | [9] | [10] | [12] | [13] | [14]
active: [11] 3.89 µM

CC[C@H]1CN2CCc3cc(OC)c(OC)cc3[C@@H]2C[C@@H]1C[C@H]1NCCc2cc(OC)c(OC)cc21
active: [15] 0.658 µM | [13] 84.1 nM and 132 nM | [14] 59.6 nM and 118 nM
inactive: [1] | [2] | [3] | [4] | [6] | [7] | [9] | [11] | [16] | [12]

CN(C)CCOC(C)(c1ccccc1)c1ccccn1 (stereo not drawn)
inactive: [1] | [2] | [3] | [4] | [5] | [6] | [7] | [9] | [10] | [16] | [12] | [13] | [14]

COCCOC(=O)C1=C(C)NC(C)=C(C(=O)OC/C=C/c2ccccc2)C1c1cccc([N+](=O)[O-])c1 (stereo not drawn)
inactive: [1] | [2] | [3] | [4] | [5] | [6] | [7] | [9] | [12]
active: [10] 11.2 µM | [16] 0.0617 µM | [13] 15 µM | [14] 21.1 µM

OC[C@H]1O[C@@H](O[C@@H]2[C@@H](CO)O[C@](O)(CO)[C@H]2O)[C@H](O)[C@@H](O)[C@H]1O
inactive: [15] | [1] | [2] | [5] | [7] | [9] | [10] | [11] | [13] | [14]

NC1CCN(c2cccc(Cl)n2)CC1
active: [11] 1.55 µM
inactive: [1] | [2] | [3] | [4] | [5] | [7] | [9] | [16] | [13] | [14]

CN(C)CCN(Cc1ccccc1)c1ccccn1
inactive: [1] | [2] | [5] | [7] | [9] | [10] | [16]
active: [11] 0.174 µM
